# Test results published in PubChem BioAssay AID1159580 (chemical genetic matrix, 2015).
# Values joined by “and” are separate entries in the source; they are usually repeats but may differ in a detail not shown here. Identical values can stand only once. Among all 5,500 compounds or so, about 2,000 (36%) were called active. About 18% were inconclusive and are not listed. This is one part of the list. Unmarked numbers belong to inactive results. No stated cut-off is given here; in the data, active means normalized growth mostly below about 0.91 (no sharp cut-off); inconclusive means no clear call, values can overlap the other calls; inactive means mostly above about 0.92.
# Experiment: chemical genetic growth profiling, strain panel (AID 1159580);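 further: tested at 20 µM; growth read once vehicle control cultures reached saturation at 30 °C; 1 = growth at the plate median or of vehicle wells; lower values mean less growth of the strain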
# Details: growth OD
# [1] = S. cerevisiae deletion strains, locus YDL101C, strain DUN1, hits give low values
# [2] = S. cerevisiae deletion strains, locus YGR052W, strain FMP48, hits give low values
# [3] = S. cerevisiae deletion strains, locus YHR030C, strain SLT2, hits give low values
# [4] = S. cerevisiae deletion strains, locus YHR079C, strain IRE1, hits give low values
# [5] = S. cerevisiae deletion strains, locus YHR082C, strain KSP1, hits give low values
# [6] = S. cerevisiae deletion strains, locus YJL095W, strain BCK1, hits give low values
# [7] = S. cerevisiae deletion strains, locus YJR066W, strain TOR1, hits give low values
# [8] = S. cerevisiae deletion strains, locus YKL203C, strain TOR2, hits give low values
# [9] = S. cerevisiae deletion strains, locus YLR113W, strain HOG1, hits give low values
# [10] = S. cerevisiae deletion strains, locus YNL183C, strain NPR1, hits give low values
# [11] = S. cerevisiae deletion strains, locus YNL207W, strain RIO2, hits give low values
# [12] = S. cerevisiae deletion strains, locus YOR119C, strain RIO1, hits give low values
# [13] = S. cerevisiae deletion strains, locus YOR231W, strain MKK1, hits give low values
# [14] = S. cerevisiae deletion strains, locus YPL256C, strain CLN2, hits give low values
compound,measurement,setting,value
N#Cc1ccc(Oc2sccc2[N+](=O)[O-])cc1,normalized growth,"S. cerevisiae deletion strains, locus YAR019C, strain CDC15, hits give low values",0.937
same,normalized growth,"S. cerevisiae deletion strains, locus YBL105C, strain PKC1, hits give low values",0.978
same,normalized growth,"S. cerevisiae deletion strains, locus YBR135W, strain CKS1, hits give low values",0.946
same,normalized growth,"S. cerevisiae deletion strains, locus YBR136W, strain MEC1, hits give low values",0.971
same,normalized growth,"S. cerevisiae deletion strains, locus YBR160W, strain CDC28, hits give low values",0.992
same,normalized growth,"S. cerevisiae deletion strains, locus YDL017W, strain CDC7, hits give low values",0.985
same,normalized growth,"S. cerevisiae deletion strains, locus YDL028C, strain MPS1, hits give low values",0.978
same,normalized growth,[1],0.959
same,normalized growth,"S. cerevisiae deletion strains, locus YDL108W, strain KIN28, hits give low values",0.97
same,normalized growth,"S. cerevisiae deletion strains, locus YDL132W, strain cdc53, hits give low values",0.942
same,normalized growth,"S. cerevisiae deletion strains, locus YDL214C, strain PRR2, hits give low values",0.901
same,normalized growth,"S. cerevisiae deletion strains, locus YDR052C, strain DBF4, hits give low values",0.975
same,normalized growth,"S. cerevisiae deletion strains, locus YDR054C, strain cdc34, hits give low values",0.907
same,normalized growth,"S. cerevisiae deletion strains, locus YDR226W, strain ADK1, hits give low values",0.98
same,normalized growth,"S. cerevisiae deletion strains, locus YDR477W, strain SNF1, hits give low values",0.888
same,normalized growth,"S. cerevisiae deletion strains, locus YER123W, strain YCK3, hits give low values",0.748
same,normalized growth,"S. cerevisiae deletion strains, locus YER133W, strain GLC7, hits give low values",0.847
same,normalized growth,"S. cerevisiae deletion strains, locus YFL009W, strain cdc4, hits give low values",0.908
same,normalized growth,"S. cerevisiae deletion strains, locus YFL029C, strain CAK1, hits give low values",0.907
same,normalized growth,"S. cerevisiae deletion strains, locus YFR003C, strain YPI1, hits give low values",0.975
same,normalized growth,"S. cerevisiae deletion strains, locus YFR019W, strain FAB1, hits give low values",0.924
same,normalized growth,"S. cerevisiae deletion strains, locus YFR028C, strain CDC14, hits give low values",0.953
same,normalized growth,"S. cerevisiae deletion strains, locus YGR040W, strain KSS1, hits give low values",0.867
same,normalized growth,[2],0.879
same,normalized growth,"S. cerevisiae deletion strains, locus YGR092W, strain DBF2, hits give low values",0.769
same,normalized growth,[3],0.942
same,normalized growth,[4],0.955
same,normalized growth,[5],0.934
same,normalized growth,"S. cerevisiae deletion strains, locus YHR205W, strain SCH9, hits give low values",0.894
same,normalized growth,"S. cerevisiae deletion strains, locus YIL147C, strain SLN1, hits give low values",0.969
same,normalized growth,[6],0.825
same,normalized growth,"S. cerevisiae deletion strains, locus YJL128C, strain PBS2, hits give low values",0.923
same,normalized growth,"S. cerevisiae deletion strains, locus YJL157C, strain FAR1, hits give low values",0.883
same,normalized growth,"S. cerevisiae deletion strains, locus YJR016C, strain ILV3, hits give low values",0.946
same,normalized growth,"S. cerevisiae deletion strains, locus YJR066W, strain TOR1 (second series), hits give low values",0.821
same,normalized growth,[7],0.907
same,normalized growth,"S. cerevisiae deletion strains, locus YKL048C, strain ELM1, hits give low values",0.95
same,normalized growth,"S. cerevisiae deletion strains, locus YKL067W, strain YNK1, hits give low values",0.895
same,normalized growth,"S. cerevisiae deletion strains, locus YKL101W, strain HSL1, hits give low values",0.927
same,normalized growth,"S. cerevisiae deletion strains, locus YKL193C, strain SDS22, hits give low values",0.941
same,normalized growth,[8],0.911
same,normalized growth,[9],0.76 (active)
same,normalized growth,"S. cerevisiae deletion strains, locus YLR133W, strain CKI1, hits give low values",0.933
same,normalized growth,"S. cerevisiae deletion strains, locus YLR403W, strain SFP1, hits give low values",0.863
same,normalized growth,"S. cerevisiae deletion strains, locus YML070W, strain DAK1, hits give low values",0.869
same,normalized growth,"S. cerevisiae deletion strains, locus YMR001C, strain CDC5, hits give low values",0.935
same,normalized growth,"S. cerevisiae deletion strains, locus YMR205C, strain PFK2 (second series), hits give low values",0.899
same,normalized growth,"S. cerevisiae deletion strains, locus YMR277W, strain FCP1, hits give low values",0.92
same,normalized growth,"S. cerevisiae deletion strains, locus YNL006W, strain LST8, hits give low values",0.932
same,normalized growth,"S. cerevisiae deletion strains, locus YNL020C, strain ARK1, hits give low values",0.934
same,normalized growth,"S. cerevisiae deletion strains, locus YNL161W, strain CBK1, hits give low values",0.956
same,normalized growth,[10],0.856
same,normalized growth,[11],0.956
same,normalized growth,"S. cerevisiae deletion strains, locus YNL222W, strain SSU72, hits give low values",0.957
same,normalized growth,"S. cerevisiae deletion strains, locus YNL307C, strain MCK1 (second series), hits give low values",0.918
same,normalized growth,"S. cerevisiae deletion strains, locus YOL078W, strain AVO1, hits give low values",0.914
same,normalized growth,"S. cerevisiae deletion strains, locus YOL136C, strain PFK27, hits give low values",0.901
same,normalized growth,"S. cerevisiae deletion strains, locus YOR061W, strain CKA2, hits give low values",0.886
same,normalized growth,[12],0.925
same,normalized growth,[13],0.837
same,normalized growth,"S. cerevisiae deletion strains, locus YOR329C, strain SCD5, hits give low values",0.977
same,normalized growth,"S. cerevisiae deletion strains, locus YPL031C, strain PHO85, hits give low values",0.876
same,normalized growth,"S. cerevisiae deletion strains, locus YPL153C, strain RAD53, hits give low values",0.866
same,normalized growth,"S. cerevisiae deletion strains, locus YPL204W, strain HRR25, hits give low values",0.872
same,normalized growth,"S. cerevisiae deletion strains, locus YPL209C, strain IPL1, hits give low values",0.98
same,normalized growth,[14],1.05
same,normalized growth,"S. cerevisiae deletion strains, locus YPR025C, strain CCL1, hits give low values",0.971
same,normalized growth,"S. cerevisiae deletion strains, locus YPR106W, strain ISR1, hits give low values",0.96
same,normalized growth,"S. cerevisiae deletion strains, locus YPR111W, strain DBF20, hits give low values",0.993
same,normalized growth,"S. cerevisiae deletion strains, strain NNK1, hits give low values",0.971
same,normalized growth,"S. cerevisiae deletion strains, strain TSCII, hits give low values",0.921
CCOC(=O)c1ccc(Oc2sccc2[N+](=O)[O-])cc1,normalized growth,"S. cerevisiae deletion strains, locus YAL013W, strain DEP1, hits give low values",0.796 (active)
same,normalized growth,"S. cerevisiae deletion strains, locus YBR229C, strain ROT2, hits give low values",0.817 (active)
same,normalized growth,[1],0.77 (active)
same,normalized growth,"S. cerevisiae deletion strains, locus YDR150W, strain NUM1, hits give low values",0.866
same,normalized growth,"S. cerevisiae deletion strains, locus YEL061C, strain CIN8, hits give low values",0.442 (active)
same,normalized growth,[2],0.872
same,normalized growth,"S. cerevisiae deletion strains, locus YGR078C, strain PAC10, hits give low values",0.811 (active)
same,normalized growth,[3],0.167 (active) and 0.769 (active)
same,normalized growth,[4],0.852 (active)
same,normalized growth,[5],0.878
same,normalized growth,"S. cerevisiae deletion strains, locus YHR087W, strain rtc3, hits give low values",0.848 (active)
same,normalized growth,[6],0.772
same,normalized growth,"S. cerevisiae deletion strains, locus YJL187C, strain SWE1, hits give low values",1.02
same,normalized growth,"S. cerevisiae deletion strains, locus YJR043C, strain POL32, hits give low values",0.81 (active)
same,normalized growth,[7],0.876
same,normalized growth,"S. cerevisiae deletion strains, locus YJR075W, strain HOC1, hits give low values",0.719 (active)
same,normalized growth,"S. cerevisiae deletion strains, locus YKL171W, strain NNK1, hits give low values",0.854
same,normalized growth,"S. cerevisiae deletion strains, locus YKL190W, strain CNB1, hits give low values",0.0675 (active)
same,normalized growth,[8],0.849 (active)
same,normalized growth,"S. cerevisiae deletion strains, locus YLR039C, strain RIC1, hits give low values",0.239 (active)
same,normalized growth,"S. cerevisiae deletion strains, locus YLR058C, strain SHM2 (second series), hits give low values",0.928 (active)
same,normalized growth,"S. cerevisiae deletion strains, locus YLR085C, strain ARP6, hits give low values",0.143 (active)
same,normalized growth,[9],0.735
same,normalized growth,"S. cerevisiae deletion strains, locus YLR262C, strain YPT6, hits give low values",0.407 (active)
same,normalized growth,"S. cerevisiae deletion strains, locus YML094W, strain GIM5, hits give low values",0.747 (active)
same,normalized growth,"S. cerevisiae deletion strains, locus YMR219W, strain ESC1, hits give low values",0.848 (active)
same,normalized growth,"S. cerevisiae deletion strains, locus YMR263W, strain SAP30, hits give low values",0.867 (active)
same,normalized growth,"S. cerevisiae deletion strains, locus YNL153C, strain GIM3, hits give low values",0.849 (active)
same,normalized growth,[10],0.864
same,normalized growth,[11],0.862
same,normalized growth,"S. cerevisiae deletion strains, locus YNL298W, strain CLA4 (second series), hits give low values",0.241 (active)
same,normalized growth,"S. cerevisiae deletion strains, locus YNL322C, strain KRE1, hits give low values",0.931 (active)
same,normalized growth,"S. cerevisiae deletion strains, locus YNR030W, strain Alg12, hits give low values",0.341 (active)
same,normalized growth,"S. cerevisiae deletion strains, locus YOL006C, strain TOP1, hits give low values",0.102 (active)
same,normalized growth,[12],0.86
same,normalized growth,[13],0.869
same,normalized growth,"S. cerevisiae deletion strains, locus YPL055C, strain LGE1, hits give low values",0.84
same,normalized growth,"S. cerevisiae deletion strains, locus YPL241C, strain CIN2, hits give low values",0.446 (active)
same,normalized growth,[14],0.734 (active)
same,normalized growth,"S. cerevisiae deletion strains, locus YPR135W, strain CTF4, hits give low values",0.211 (active)
same,normalized growth,"S. cerevisiae strains, strain wild type, hits give low values",0.0898 (active)
